From PubChem BioAssay (NCI)
About 83,000 compounds went through this panel and 20% of them were active in at least one assay; those are over-represented in the sample as a whole.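 Each cell line was grown in a 96-well plate and treated with one concentration of compound for 48 hours. Values below 10 were considered active.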 Values without a mark were called inactive. Calls of active or inactive are those of the source.

Assays:
Experiment in all cases: NCI-60 one-dose screen, 48 h (100 = growth as untreated, 0 = no growth, -100 = all killed)
Details in all cases: 10 µM unless noted
RPMI-8226 leukemia = tested on: RPMI-8226 leukemia
OVCAR-8 ovarian = tested on: OVCAR-8 ovarian
OVCAR-5 ovarian = tested on: OVCAR-5 ovarian
OVCAR-4 ovarian = tested on: OVCAR-4 ovarian
SK-OV-3 ovarian = tested on: SK-OV-3 ovarian
IGROV1 ovarian = tested on: IGROV1 ovarian
OVCAR-3 ovarian = tested on: OVCAR-3 ovarian
HS 578T breast = tested on: HS 578T breast
NCI/ADR-RES ovarian = tested on: NCI/ADR-RES ovarian
T-47D breast = tested on: T-47D breast
BT-549 breast = tested on: BT-549 breast
MDA-MB-435 melanoma = tested on: MDA-MB-435 melanoma
SW-620 colon = tested on: SW-620 colon
MCF7 breast = tested on: MCF7 breast
HCT-116 colon = tested on: HCT-116 colon
HCC-2998 colon = tested on: HCC-2998 colon
KM12 colon = tested on: KM12 colon

NS(=O)(=O)c1ccc(-n2nc(-c3ccc(Cl)cc3)c3ccccc3c2=O)cc1
growth (RPMI-8226 leukemia): 84.6% | growth (OVCAR-8 ovarian): 96.9% | growth (OVCAR-5 ovarian): 93.7% | growth (OVCAR-4 ovarian): 93.7% | growth (SK-OV-3 ovarian): 96.9% | growth (IGROV1 ovarian): 75.5% | growth (OVCAR-3 ovarian): 108% | growth (HS 578T breast): 88.7% | growth (NCI/ADR-RES ovarian): 86.2% | growth (T-47D breast): 76.8% | growth (BT-549 breast): 157% | growth (MDA-MB-435 melanoma): 112% | growth (SW-620 colon): 105% | growth (MCF7 breast): 88.6% | growth (HCT-116 colon): 88.2% | growth (HCC-2998 colon): 107% | growth (KM12 colon): 97.1%

CSc1nc2ccc(C)cc2cc1/C=N/O
growth (RPMI-8226 leukemia): 106% | growth (OVCAR-8 ovarian): 84.6% | growth (OVCAR-5 ovarian): 81.6% | growth (OVCAR-4 ovarian): 91% | growth (SK-OV-3 ovarian): 86% | growth (IGROV1 ovarian): 87.8% | growth (OVCAR-3 ovarian): 106% | growth (HS 578T breast): 75% | growth (NCI/ADR-RES ovarian): 98.1% | growth (T-47D breast): 71% | growth (BT-549 breast): 73.2% | growth (MDA-MB-435 melanoma): 91.5% | growth (SW-620 colon): 85.6% | growth (MCF7 breast): 86.3% | growth (HCT-116 colon): 81.1% | growth (HCC-2998 colon): 96.6% | growth (KM12 colon): 93.7%

Cc1nc(/N=C(\N)NC(=O)Nc2cccc(Cl)c2)sc1C
growth (RPMI-8226 leukemia): 77% | growth (OVCAR-8 ovarian): 94.5% | growth (OVCAR-5 ovarian): 96.3% | growth (OVCAR-4 ovarian): 99.3% | growth (SK-OV-3 ovarian): 87.7% | growth (IGROV1 ovarian): 63.1% | growth (OVCAR-3 ovarian): 81.5% | growth (HS 578T breast): 68.8% | growth (NCI/ADR-RES ovarian): 42.3% | growth (T-47D breast): 73.5% | growth (BT-549 breast): 71.7% | growth (MDA-MB-435 melanoma): -13.5% (active) | growth (SW-620 colon): 38.2% | growth (MCF7 breast): 35.9% | growth (HCT-116 colon): 66.4% | growth (HCC-2998 colon): 78.2% | growth (KM12 colon): 41.6%

Cc1oc2nc[nH]c(=O)c2c1C(=O)/C=C/c1ccc(Br)cc1
growth (RPMI-8226 leukemia): -3.59% (active) | growth (OVCAR-8 ovarian): 7.33% (active) | growth (OVCAR-5 ovarian): 22.3% | growth (OVCAR-4 ovarian): 36% | growth (SK-OV-3 ovarian): 31.5% | growth (IGROV1 ovarian): 8.79% (active) | growth (OVCAR-3 ovarian): -10.9% (active) | growth (HS 578T breast): 24.3% | growth (NCI/ADR-RES ovarian): -30.5% (active) | growth (T-47D breast): 4.69% (active) | growth (BT-549 breast): 2.55% (active) | growth (MDA-MB-435 melanoma): 19.8% | growth (SW-620 colon): 3.84% (active) | growth (MCF7 breast): 9.43% (active) | growth (HCT-116 colon): -11.6% (active) | growth (HCC-2998 colon): -33.9% (active) | growth (KM12 colon): -5.18% (active)

CCc1nnc(NC(=O)c2nnn(-c3ccccc3)c2-c2ccco2)s1
growth (RPMI-8226 leukemia): 91% | growth (OVCAR-8 ovarian): 103% | growth (OVCAR-5 ovarian): 101% | growth (OVCAR-4 ovarian): 80.3% | growth (SK-OV-3 ovarian): 82.3% | growth (IGROV1 ovarian): 103% | growth (OVCAR-3 ovarian): 103% | growth (HS 578T breast): 92.5% | growth (NCI/ADR-RES ovarian): 100% | growth (T-47D breast): 85% | growth (BT-549 breast): 102% | growth (MDA-MB-435 melanoma): 97.1% | growth (SW-620 colon): 98.5% | growth (MCF7 breast): 78.6% | growth (HCT-116 colon): 64.2% | growth (HCC-2998 colon): 110% | growth (KM12 colon): 96.9%

O=C(CS(=O)c1oc(-c2cccs2)nc1S(=O)(=O)c1ccc(Br)cc1)c1ccccc1 (stereo unspecified)
growth (RPMI-8226 leukemia): 91.8% | growth (OVCAR-8 ovarian): 91.4% | growth (OVCAR-5 ovarian): 89.2% | growth (OVCAR-4 ovarian): 75.2% | growth (SK-OV-3 ovarian): 89.8% | growth (IGROV1 ovarian): 101% | growth (OVCAR-3 ovarian): 103% | growth (HS 578T breast): 79.5% | growth (NCI/ADR-RES ovarian): 93.8% | growth (T-47D breast): 82% | growth (BT-549 breast): 97% | growth (MDA-MB-435 melanoma): 95% | growth (SW-620 colon): 97.7% | growth (MCF7 breast): 96.9% | growth (HCT-116 colon): 86.2% | growth (HCC-2998 colon): 98.6% | growth (KM12 colon): 102%

OC(COc1ccccc1Cl)CN1CCN(c2cccc(Cl)c2)CC1 (stereo unspecified)
growth (RPMI-8226 leukemia): 115% | growth (OVCAR-8 ovarian): 91.9% | growth (OVCAR-5 ovarian): 97.8% | growth (OVCAR-4 ovarian): 110% | growth (SK-OV-3 ovarian): 109% | growth (IGROV1 ovarian): 122% | growth (OVCAR-3 ovarian): 113% | growth (HS 578T breast): 112% | growth (NCI/ADR-RES ovarian): 113% | growth (T-47D breast): 109% | growth (BT-549 breast): 95.5% | growth (MDA-MB-435 melanoma): 109% | growth (SW-620 colon): 110% | growth (MCF7 breast): 93.8% | growth (HCT-116 colon): 98.3% | growth (HCC-2998 colon): 114% | growth (KM12 colon): 104%

C=C(C)[C@@H]1CC[C@]2(N=C=O)CC[C@]3(C)[C@H](CC[C@@H]4[C@@]5(C)Cc6c([nH]c7ccccc67)C(C)(C)[C@@H]5CC[C@]43C)[C@@H]12
growth (RPMI-8226 leukemia): 18.8% | growth (OVCAR-8 ovarian): 70.7% | growth (OVCAR-5 ovarian): 92.9% | growth (OVCAR-4 ovarian): 72.7% | growth (SK-OV-3 ovarian): 89.4% | growth (IGROV1 ovarian): 84.3% | growth (OVCAR-3 ovarian): 89.2% | growth (HS 578T breast): 92% | growth (NCI/ADR-RES ovarian): 83.5% | growth (T-47D breast): 62.4% | growth (BT-549 breast): 84.3% | growth (MDA-MB-435 melanoma): 86.4% | growth (SW-620 colon): 78% | growth (MCF7 breast): 39.5% | growth (HCT-116 colon): 11.6% | growth (HCC-2998 colon): 98.4% | growth (KM12 colon): 70.5%
